Among the data in PubChem BioAssay (Tox21) are Potency values, retold here.

Inconclusive results are not listed. Activity calls are given as the source filed them. Unless noted, calls come from the whole dose curve.

The nature of experiment [1]: Nuclear factor erythroid 2-related factor 2/antioxidant responsive element (Nrf2/ARE) small molecule agonists: luciferase reporter gene qHTS assay in human keratinocytes (AID 1919969). Note: nearly all actives have a fitted effect of over 35% in size. Note: potency is the fitted concentration of half-maximal effect.
The target of experiment [2] is Gonadotropin-releasing hormone receptor (Homo sapiens) (UniProt P30968). The experiment is described as follows: Human gonadotropin-releasing hormone receptor (GnRHR) small molecule agonists, calcium flux assay in GnRHR-HEK293 cells (AID 1920063). Note: nearly all actives have a fitted effect of over 35% in size. Note: potency is the fitted concentration of half-maximal effect. A digest of the protocol:
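Compounds dissolved in DMSO are pin-transferred onto dye-loaded GnRHR-HEK293 cells, which were seeded 18 h before at 37 C/5% CO2. Calcium signal is read as fluorescence intensity at 1 s intervals for 3 min.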

Experiment [3] has as its target KiSS-1 receptor (Homo sapiens) (UniProt Q969F8). The experiment is described as follows: Human kisspeptin (KISS1R) small molecule agonists, calcium flux assay in KISS1R-HEK293 cells (AID 1920064; active = well fitted activation curve with a large enough effect in the repeat runs; note: potency is the fitted concentration of half-maximal effect). The procedure, abridged:
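Cell line: HEK293, stable human KISS1R. Dye loading 1 h at 37 C after 18 h culture. Read: kinetic fluorescence, 480/540 nm, 3 min at 1 s intervals.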

The nature of experiment [4]: G protein-coupled receptor (GPCR) small molecule agonists, calcium flux assay: HEK293 wild type cell line counter screen (AID 1920065). A digest of the protocol:
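Tox21 10K compounds, 15 concentrations each in triplicate, pin-transferred in DMSO onto dye-loaded cells; kinetic read at 480/540 nm for 3 min, 1 s intervals.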

In experiment [5] the target is Beta-2 adrenergic receptor (Homo sapiens) (UniProt P07550). The experiment can be described thus: Adrenergic beta2 receptor (ADRB2) small molecule antagonists, cell-based qHTS assay (AID 1963592). Note: nearly all actives have a fitted effect of over 50% in size. Note: potency is the fitted concentration of half-maximal effect. The procedure, abridged: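 Assay format: CHO-ADRB2 cells, 18-20hr seeding at 37C/5% CO2, then compound plus 1nM isoproterenol agonist mix for 0.5hr RT. Homogeneous time-resolved fluorescence cAMP detection after 1hr, expressed as 665/615 nm ratio.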
Beta-2 adrenergic receptor (Homo sapiens), sequence (P07550 whole entry, looked up): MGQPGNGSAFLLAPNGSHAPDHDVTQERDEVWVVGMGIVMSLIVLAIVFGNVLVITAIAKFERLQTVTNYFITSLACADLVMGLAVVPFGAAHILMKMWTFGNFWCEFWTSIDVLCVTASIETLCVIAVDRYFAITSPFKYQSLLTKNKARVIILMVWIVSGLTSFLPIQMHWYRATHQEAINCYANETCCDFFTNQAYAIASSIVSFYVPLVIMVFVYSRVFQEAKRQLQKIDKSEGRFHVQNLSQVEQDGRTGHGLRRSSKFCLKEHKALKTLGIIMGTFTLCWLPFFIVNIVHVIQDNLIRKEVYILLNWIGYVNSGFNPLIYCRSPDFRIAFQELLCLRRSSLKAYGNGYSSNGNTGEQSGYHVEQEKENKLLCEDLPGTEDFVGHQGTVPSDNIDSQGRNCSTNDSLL

The target is the same in experiment [6]. The experiment can be described thus: Adrenergic beta2 receptor (ADRB2) small molecule agonists, cell-based qHTS assay (AID 1963593).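 Note: CHO cells stably overexpressing human ADRB2.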 A digest of the protocol: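 CHO cells stably over-expressing ADRB2 were plated overnight at 37C, then dosed with compounds plus a stimulation mix containing 100uM IBMX and 25uM Ro-20-1724 for 0.5hr at room temperature. cAMP was measured by HTRF competition, 1hr.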

In experiment [7] the target is D(2) dopamine receptor (Homo sapiens) (UniProt P14416). The experiment can be described thus: Dopamine D2 receptor (DRD2) small molecule agonists, cell-based qHTS assay (AID 1963594). Note: nearly all actives have a fitted effect of over 35% in size. A digest of the protocol: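 HEK293 cells stably expressing human DRD2, pre-treated with PDE inhibitor Ro20-1724 (0.1 mM final) and compound 10 min at room temperature, then stimulated with NKH477 (200nM […]) for 30 min. cAMP read by HTRF (665/620 nm).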
D(2) dopamine receptor (Homo sapiens), sequence (P14416 whole entry, looked up): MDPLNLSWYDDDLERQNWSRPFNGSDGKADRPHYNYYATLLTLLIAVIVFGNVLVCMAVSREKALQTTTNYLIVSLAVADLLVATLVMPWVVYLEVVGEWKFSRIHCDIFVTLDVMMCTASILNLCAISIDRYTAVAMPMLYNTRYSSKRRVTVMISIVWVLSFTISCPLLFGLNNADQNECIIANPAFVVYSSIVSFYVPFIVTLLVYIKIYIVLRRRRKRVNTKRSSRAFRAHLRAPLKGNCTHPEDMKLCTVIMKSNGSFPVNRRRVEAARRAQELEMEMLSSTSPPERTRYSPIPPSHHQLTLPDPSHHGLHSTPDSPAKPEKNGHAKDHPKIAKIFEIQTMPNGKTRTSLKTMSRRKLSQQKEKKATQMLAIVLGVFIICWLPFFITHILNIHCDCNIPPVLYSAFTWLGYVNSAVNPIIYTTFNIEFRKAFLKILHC

Experiment [8] shares this target. The experiment can be described thus: Dopamine D2 receptor (DRD2) small molecule antagonists, cell-based qHTS assay (AID 1963595; active = well fitted inhibition curve with a large enough effect in the signal ratio in the repeat runs, with a control signal flat; the % refers to the signal ratio). A digest of the protocol:
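Antagonist mode in DRD2-HEK293 cells: after compound addition with 0.1 mM Ro20-1724, cells received quinpirole (12 nM) and NKH477 (200 nM) for 30 min at room temperature; HTRF cAMP read after 1 h detection.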

A short description of experiment [9]: p53 small molecule agonists, cell-based qHTS assay with human liver microsomes: qHTS cell viability counter screen (AID 1963579). Note: nearly all actives have a fitted effect of over 45% in size. Note: potency is the fitted concentration of half-maximal effect. The procedure, abridged: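 Seed p53RE-bla cells at 4,000 per well; incubate 5 h at 37 C; add compound, human liver microsomes and NADPH; incubate 16 h at 37 C; add CellTiter-Glo; after 30 min at room temperature, read luminescence.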

Experiment [10] can be described thus: p53 small molecule agonists, cell-based qHTS assay: qHTS cell viability counter screen (AID 1963581). Note: nearly all actives have a fitted effect of over 45% in size. A digest of the protocol: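 ATP content measured by luminescence in HCT-116 p53RE-bla cells treated 16 h at 37 C, same wells as the reporter screen.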
Experiment [11] deals with 5-hydroxytryptamine receptor 2A (Homo sapiens) (UniProt P28223). The experiment is described as follows: 5-hydroxytryptamine receptor 2A (HTR2A) small molecule agonists, cell-based qHTS assay (AID 1963587). Note: nearly all actives have a fitted effect of over 30% in size. Note: potency is the fitted concentration of half-maximal effect. A digest of the protocol: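 CHO cells stably expressing human HTR2A, plated 18 h, loaded with calcium dye 1 h at 37 C. Agonist mode: compounds added and intracellular calcium fluorescence recorded kinetically for 2 min at 1 sec intervals.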
5-hydroxytryptamine receptor 2A (Homo sapiens), sequence (P28223 whole entry, looked up): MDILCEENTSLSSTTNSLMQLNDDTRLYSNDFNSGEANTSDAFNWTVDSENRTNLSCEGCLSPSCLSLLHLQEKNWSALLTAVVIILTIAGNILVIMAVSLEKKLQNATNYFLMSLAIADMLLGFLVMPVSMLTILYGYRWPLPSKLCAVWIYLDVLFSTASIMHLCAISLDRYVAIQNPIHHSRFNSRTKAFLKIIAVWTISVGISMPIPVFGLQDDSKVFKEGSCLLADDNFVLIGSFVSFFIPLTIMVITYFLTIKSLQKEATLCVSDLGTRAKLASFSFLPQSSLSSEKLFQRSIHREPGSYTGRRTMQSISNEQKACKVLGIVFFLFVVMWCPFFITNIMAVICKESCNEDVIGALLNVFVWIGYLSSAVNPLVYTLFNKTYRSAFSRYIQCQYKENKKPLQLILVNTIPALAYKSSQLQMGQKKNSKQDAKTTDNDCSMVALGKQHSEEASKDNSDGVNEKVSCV

Experiment [12] deals with Muscarinic acetylcholine receptor M1 (Homo sapiens) (UniProt P11229). The experiment can be described thus: Cholinergic receptor muscarinic 1 (CHRM1) small molecule agonists, cell-based qHTS assay (AID 1963589). Note: nearly all actives have a fitted effect of over 35% in size. Note: potency is the fitted concentration of half-maximal effect. The procedure, abridged:
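Homogeneous fluorescence calcium flux, agonist mode. Human M1-expressing CHO cells; compound dosed at 15 concentrations, three independent runs; signal sampled every 1 sec.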

Experiment [13] is described as follows: p53 small molecule agonists, cell-based qHTS assay with rat liver microsomes (AID 1963578). The procedure, abridged: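 Fluorescence from a beta-lactamase reporter under a p53 response element was measured after cells had been incubated 16 h at 37 C with test compound and rat liver microsomes plus NADPH (0.5 mg/mL final each).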
A short description of experiment [14]: p53 small molecule agonists, cell-based qHTS assay with rat liver microsomes: qHTS cell viability counter screen (AID 1963580). Note: nearly all actives have a fitted effect of over 45% in size. A digest of the protocol: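 After the beta-lactamase ratio was read, CellTiter-Glo was added to the same wells and luminescence measured at 30 min; cells had been treated 16 h at 37 C with compounds, rat liver microsomes and NADPH (0.5 mg/mL final each).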

Experiment [15] deals with 5-hydroxytryptamine receptor 2A (Homo sapiens) (UniProt P28223). The experiment can be described thus: 5-hydroxytryptamine receptor 2A (HTR2A) small molecule antagonists, cell-based qHTS assay (AID 1963586). Note: nearly all actives have a fitted effect of over 45% in size. The procedure, abridged:
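CHO cells stably expressing human HTR2A were plated for 18 h at 37 C, then loaded with calcium dye for 1 h. Compounds were preincubated 5 min at room temperature before DOI (4 nM solution) was added. Kinetic fluorescence was read for 3 min.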

For experiment [16], the target named is Muscarinic acetylcholine receptor M1 (Homo sapiens) (UniProt P11229). The experiment can be described thus: Cholinergic receptor muscarinic 1 (CHRM1) small molecule antagonists, cell-based qHTS assay (AID 1963588). Note: nearly all actives have a fitted effect of over 40% in size. The procedure, abridged:
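Compounds were tested at 15 concentrations in three independent runs. Dye-loaded CHRM1-CHO cells were exposed 5 min at room temperature before stimulation by acetylcholine added at 50nM. Intracellular calcium was read kinetically on FDSS for 3 min.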

A short description of experiment [17]: p53 small molecule agonists, cell-based qHTS assay with human liver microsomes (AID 1963577). The procedure, abridged: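 Cells carrying a p53-responsive bla reporter were rested 5 h (37 C, 5% CO2) before compound transfer. Human liver microsomes plus NADPH, 0.5 mg/mL final apiece, supplied metabolism during the 16 h 37 C exposure.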
The nature of experiment [18]: p53 small molecule agonists, cell-based qHTS assay (AID 1963582; active = well fitted activation curve with a large enough effect in the signal ratio in the repeat runs, not every such curve was filed as active; the % refers to the signal ratio). A digest of the protocol:
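16 h compound exposure (37 C) of p53 response element–bla cells, preceded by 5 h recovery at 37 C/5% CO2; read-out via LiveBLAzer B/G FRET substrate, 2 h RT, fluorescence intensity.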

A short description of experiment [19]: cAMP Responsive Elements (CRE) small molecule antagonists, cell-based qHTS assay (AID 1963591; active = well fitted inhibition curve with a large enough effect in the signal ratio in the repeat runs, not every such curve was filed as active; the % refers to the signal ratio). The procedure, abridged: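 First, CRE-bla HEK293T cells settled 18 h at 37 C. Next, compound and 0.25 uM final NKH477 were applied for 3 h. Last, LiveBLAzer B/G substrate was loaded for 2 h at room temperature.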
A short description of experiment [20]: cAMP Responsive Elements (CRE) small molecule agonists, cell-based qHTS assay (AID 1963590). A digest of the protocol:
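HEK 293T cells stably bearing CRE-bla were plated at 2,000 cells per well and rested 18 h. Compounds, positive controls or DMSO were added for 3 h at 37 C. LiveBLAzer B/G substrate was then loaded for 2 h at room temperature.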

Gonadotropin-releasing hormone receptor (Homo sapiens), sequence (P30968 whole entry, looked up): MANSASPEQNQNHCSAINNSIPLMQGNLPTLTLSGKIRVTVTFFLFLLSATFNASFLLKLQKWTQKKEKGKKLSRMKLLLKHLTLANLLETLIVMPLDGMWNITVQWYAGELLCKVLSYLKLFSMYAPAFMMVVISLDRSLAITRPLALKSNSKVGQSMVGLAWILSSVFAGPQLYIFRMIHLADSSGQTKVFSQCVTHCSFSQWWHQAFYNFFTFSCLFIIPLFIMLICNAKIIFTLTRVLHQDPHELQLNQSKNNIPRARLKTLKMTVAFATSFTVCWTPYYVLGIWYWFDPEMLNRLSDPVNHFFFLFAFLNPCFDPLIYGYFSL
KiSS-1 receptor (Homo sapiens), sequence (Q969F8 whole entry, looked up): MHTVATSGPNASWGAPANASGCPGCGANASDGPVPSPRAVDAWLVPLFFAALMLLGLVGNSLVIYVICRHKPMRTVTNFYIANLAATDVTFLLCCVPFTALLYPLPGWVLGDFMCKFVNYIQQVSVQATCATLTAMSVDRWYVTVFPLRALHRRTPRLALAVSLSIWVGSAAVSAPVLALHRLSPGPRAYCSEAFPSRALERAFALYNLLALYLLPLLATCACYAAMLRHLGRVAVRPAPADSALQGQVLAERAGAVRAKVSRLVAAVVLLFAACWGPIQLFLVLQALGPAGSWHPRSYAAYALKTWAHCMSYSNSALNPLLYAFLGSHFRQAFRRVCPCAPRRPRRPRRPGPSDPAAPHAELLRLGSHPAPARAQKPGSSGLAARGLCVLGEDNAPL
Muscarinic acetylcholine receptor M1 (Homo sapiens), sequence (P11229 whole entry, looked up): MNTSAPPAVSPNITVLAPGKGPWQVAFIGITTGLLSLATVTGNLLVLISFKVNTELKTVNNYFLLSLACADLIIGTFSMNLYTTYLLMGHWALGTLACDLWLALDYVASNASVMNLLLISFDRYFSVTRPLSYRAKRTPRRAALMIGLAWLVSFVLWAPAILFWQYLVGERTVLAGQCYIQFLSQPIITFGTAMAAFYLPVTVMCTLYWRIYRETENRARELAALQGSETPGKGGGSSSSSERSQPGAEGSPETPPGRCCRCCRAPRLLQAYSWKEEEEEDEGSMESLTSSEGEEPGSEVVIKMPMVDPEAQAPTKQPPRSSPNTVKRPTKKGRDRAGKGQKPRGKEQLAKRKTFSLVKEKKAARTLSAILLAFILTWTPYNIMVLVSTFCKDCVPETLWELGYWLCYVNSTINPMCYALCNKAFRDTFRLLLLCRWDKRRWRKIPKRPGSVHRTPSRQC

Consider `CCC1=C[C@@H]2CN(C1)Cc1c([nH]c3ccccc13)[C@@](C(=O)OC)(c1cc3c(cc1OC)N(C)[C@H]1[C@@](O)(C(=O)OC)[C@H](OC(C)=O)[C@]4(CC)C=CCN5CC[C@]31[C@@H]54)C2`, for which the Potency in [1] was 0.376 µM (active). Further, the Potency result in experiment [2], in [3], in experiment [4], in experiment [5], in [6] and in [7] was “inactive” in each case. Besides, the Potency result in experiment [8] is “inactive”.
As for `Oc1cc(Cl)cc(Cl)c1Cl`, the Potency in [1] was 49.7 µM (active); in experiment [9] it was 29.6 µM (active). Also, the Potency result in [2], in experiment [3], in experiment [4], in experiment [10], in experiment [11] and in [12] was “inactive” each time. Moreover, the Potency result in experiment [5], in [7] and in experiment [8] was “inactive” each time.
With `O=C(O)COc1ccc2ccccc2c1`, the Potency result in [1], in experiment [2], in experiment [3], in experiment [13], in experiment [9] and in [14] was “inactive” each time. Also, the Potency entry in experiment [10], in [15], in [16], in experiment [12], in [5] and in experiment [7] was “inactive” in each case. The Potency entry in [8] was “inactive”.
As for `O=C(Nc1ncc([N+](=O)[O-])s1)c1cccs1`, the Potency in experiment [1] is 1.06 µM (active). Besides, the Potency entry in experiment [2], in experiment [3], in experiment [17], in experiment [13], in experiment [10] and in [18] was “inactive” each time. The Potency entry in experiment [11], in experiment [16], in experiment [12], in experiment [19], in experiment [7] and in [8] was “inactive” throughout.
As to `C/C=C/C=C/C=O`, the Potency in experiment [1] is 60.7 µM (active). For the same molecule, the Potency result in [2], in [3], in [4], in experiment [14], in experiment [10] and in experiment [15] was “inactive” each time. Moreover, the Potency result in experiment [11], in [16], in experiment [12], in [20], in [19] and in experiment [7] was “inactive” each time.
As to `C=CCCC(=O)O`, the Potency result in experiment [1], in [2], in experiment [3], in experiment [4], in experiment [14] and in experiment [10] was “inactive” throughout. The Potency result in experiment [15], in [11], in experiment [16], in experiment [12], in experiment [20] and in experiment [19] was “inactive” in each case. Besides, the Potency entry in experiment [6], in [7] and in [8] was “inactive” in each case.
Consider `CCCCC(CC)CNCC(CC)CCCC` (stereo not given), for which the Potency result in [1], in [2], in experiment [3], in experiment [4], in experiment [10] and in experiment [11] was “inactive” in each case. The Potency result in experiment [16], in experiment [12], in [20], in experiment [19], in experiment [5] and in experiment [6] was “inactive” throughout. Further, the Potency entry in experiment [7] and in [8] was “inactive” in each case.
`O=C1OC2(c3ccccc31)c1ccc(O)c(Br)c1Oc1c2ccc(O)c1Br`: the Potency result in experiment [1], in experiment [9], in experiment [14], in experiment [10], in [15] and in experiment [16] was “inactive” throughout. For the same molecule, the Potency is 13.8 µM (active) in [2]; 7.76 µM (active) in [3]; 1.55 µM (active) in experiment [11]; 24.5 µM (active) in experiment [12]; 68.6 µM (active) in experiment [5].
With `COc1ccc(-c2cc(=S)ss2)cc1`, the Potency in [1] is 33.5 µM (active). Besides, the Potency entry in experiment [2], in [3], in experiment [17], in [13], in experiment [9] and in [14] was “inactive” in each case. Also, the Potency entry in experiment [10], in experiment [11], in experiment [16], in experiment [12], in experiment [20] and in experiment [19] was “inactive” in each case. Also, the Potency result in [5], in experiment [6], in [7] and in experiment [8] was “inactive” in each case.
